Assay outcomes: PubChem BioAssay, several laboratories
CaV13 ICDI inh: Disruptors of the CACNA1D IQ motif to Ca2+-dependent inactivation inhibitor domain association, primary screening, Förster resonance energy transfer in intact living …; HEK cells, CFP/YFP FRET ICDI-IQ, plate reader, 10 min; percent FRET-ratio fall versus neutral wells; inhibition, % at 12.3 µM; 340,000 compounds, 0.098% hits; AID 743397;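 active = mean replicate inhibition of at least 30% and at least 1% of replicates passing that level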;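 note: 0% = median of the neutral control wells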
NSD2 inh: NSD2 histone methyltransferase inhibitors, primary screen, biochemical, AlphaScreen, single concentration, set 2; NSD2 peptide methylation, 120 min; inhibition, % at 12.5 µM; 310,000 compounds, 0.54% hits; AID 743445, 2014; in the data active = inhibition above about 50%
Target sequence (O96028 whole entry, looked up): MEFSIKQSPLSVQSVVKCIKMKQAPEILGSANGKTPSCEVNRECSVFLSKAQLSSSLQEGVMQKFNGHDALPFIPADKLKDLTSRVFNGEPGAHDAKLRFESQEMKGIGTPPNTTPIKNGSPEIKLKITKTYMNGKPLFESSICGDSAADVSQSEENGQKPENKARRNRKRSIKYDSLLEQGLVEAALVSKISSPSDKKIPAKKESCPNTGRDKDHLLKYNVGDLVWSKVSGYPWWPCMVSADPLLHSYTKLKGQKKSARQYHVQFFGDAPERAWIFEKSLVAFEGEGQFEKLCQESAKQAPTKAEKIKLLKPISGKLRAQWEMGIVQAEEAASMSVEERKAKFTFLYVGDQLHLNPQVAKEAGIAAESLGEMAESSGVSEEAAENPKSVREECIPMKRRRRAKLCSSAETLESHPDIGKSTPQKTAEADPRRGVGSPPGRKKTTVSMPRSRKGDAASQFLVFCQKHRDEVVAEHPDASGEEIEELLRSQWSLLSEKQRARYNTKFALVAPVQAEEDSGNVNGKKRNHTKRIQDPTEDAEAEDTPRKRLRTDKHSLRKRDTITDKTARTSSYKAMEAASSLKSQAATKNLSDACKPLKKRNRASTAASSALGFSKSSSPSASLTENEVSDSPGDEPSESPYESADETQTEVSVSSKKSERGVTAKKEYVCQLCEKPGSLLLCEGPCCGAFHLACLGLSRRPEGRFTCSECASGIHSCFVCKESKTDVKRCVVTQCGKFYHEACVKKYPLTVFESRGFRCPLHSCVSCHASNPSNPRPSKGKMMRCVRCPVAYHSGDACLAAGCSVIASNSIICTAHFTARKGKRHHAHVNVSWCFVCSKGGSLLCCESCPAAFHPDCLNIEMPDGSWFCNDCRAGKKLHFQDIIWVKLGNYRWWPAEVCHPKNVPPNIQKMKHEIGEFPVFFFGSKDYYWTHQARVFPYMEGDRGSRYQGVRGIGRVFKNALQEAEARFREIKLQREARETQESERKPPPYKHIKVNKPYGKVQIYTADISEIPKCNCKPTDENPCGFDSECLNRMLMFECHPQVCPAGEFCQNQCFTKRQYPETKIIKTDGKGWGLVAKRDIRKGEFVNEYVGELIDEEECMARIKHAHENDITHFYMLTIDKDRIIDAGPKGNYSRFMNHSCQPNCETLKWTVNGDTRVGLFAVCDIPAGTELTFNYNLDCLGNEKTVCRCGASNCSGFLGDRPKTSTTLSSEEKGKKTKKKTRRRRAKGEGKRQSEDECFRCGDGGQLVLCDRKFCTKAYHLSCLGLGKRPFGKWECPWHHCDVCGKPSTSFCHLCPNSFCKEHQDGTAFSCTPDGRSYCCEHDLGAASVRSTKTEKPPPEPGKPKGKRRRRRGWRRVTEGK
Vif imaging: HIV Vif self-association inhibitors, primary screen, imaging, HEK293T, single point | 340,000 compounds, 0.35% hits | HEK293T cells, Vif self-association by quenched fluorescence, 24 h | inhibition, % at 7.49 µM; in the data active = inhibition above about 50%, passing the limit was not always enough
Pemphigus Ab inh: inhibitors of pemphigus antibody binding to DSG3, primary screen, biochemical, bead-based, flow cytometry, scFv-GFP; DSG3-coupled beads, scFv-anti-DSG3-GFP binding; active compounds read low; binding (percent of control), % at 10 µM; 310,000 compounds, 0.48% hits; AID 588358, 2011;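 active = binding more than 3 SD below its plate's average and above zero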;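 note: hits lower antibody fragment binding to DSG3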
Glyco luc inh: increase of ERlucT glycosylation luciferase signal, primary screen, N-linked glycosylation inhibitor project, D54 ERlucT cells, luminescence, set 2; D54 ERlucT glycosylation luciferase reporter, 24 h; percent of 100 nM tunicamycin response; reporter increase, % at 12.5 µM; 360,000 compounds, 0.23% hits;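 active = mean luciferase reporter signal, scaled so untreated is 0 and the glycosylation-blocking control 100, at or above a set limit in every replicate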;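 note: luciferase carries N-glycosylation sites so blocking glycosylation raises the light; 0% = median of neutral control wells and 100% = median of 100 nM tunicamycin wells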
ATG4B inhibitor: ATG4B protease inhibitors, primary screen, biochemical, fluorescence, uHTS; Cysteine protease ATG4B (Homo sapiens), Q9Y4P1; ATG4B cleavage of LC3-PLA2, NBD-HPC fluorescence, 1 h; inhibition, % at 8.33 µM; 340,000 compounds, 0.51% hits; in the data active = inhibition above about 40%
AlphaScreen art: AlphaScreen signal interference with preloaded methylated product, dose response, artefact control for NSD2 inhibitor project, biochemical, cherry-picked samples | shares compounds with NSD2 inh | AlphaScreen artifact counterscreen, preloaded methylated H4 peptide | AC35, µM (highest dose often 10 µM), for inactives: at the top dose activity change, negative = signal loss | 1,500 compounds, 9.4% hits | AID 1053174, 2014; call rule not given here
* = called active by the depositor; · = not tested or not shown; + = active, no number. Compounds with a hit are over-represented: about 1.9% of the library has one in this group of screens.

SMILES	CaV13 ICDI inh	NSD2 inh	Vif imaging	Pemphigus Ab inh	Glyco luc inh	ATG4B inhibitor	AlphaScreen art
CCN1CCCC1CNc1ncnc2c1[nH]c1ccc(Cl)cc12 (stereo not drawn)	-5	54*	-5	115	-4	-8	-1%
Nc1c(/C=C2/C=CC(=O)C(O)=C2)c(=O)nc2sc(CC(=O)N3CCOCC3)nn12	-8	114*	8	110	-1	4	3.6µM*
O=C(Cc1ccc(Cl)cc1)Nc1ccc(N2CCCC2)cc1	·	2	1	108	1	-5	·
c1ccc(-c2ccncc2)nc1	-8	·	1	102	3	1	·
C/C(=N\NC(=O)c1ccoc1C)c1ccc(Br)s1	·	-3	-3	119	3	2	·
Cc1cc(NC(=O)COC(=O)c2cccc(S(=O)(=O)N3CCOCC3)c2)no1	·	108*	13	104	-1	-11	-2%
CCC(C)NC(=O)c1ccc(CSCc2ccc(Cl)cc2)o1 (stereo not drawn)	-4	0	13	99	-1	4	·
CN(C(=O)c1ccncc1)c1nnc(-c2cnccn2)s1	-2	-1	7	101	2	-3	·
Oc1ccccc1CNc1cccc2cccnc12	-3	53*	-2	127	13	-5	-2%
CC(=O)N/C(=C\c1ccccc1)C(=O)OCc1ccc(C)cc1	-7	1	1	107	2	4	·
CN(C)CCNc1ncnc2oc(-c3ccccc3)c(-c3ccccc3)c12	-5	51*	-1	91	2	4	-6%
CC(=O)N1CCN(c2ccccc2NC(=O)COc2cc(C)ccc2C(C)C)CC1	-1	1	-15	·	-4	13	·
CN(C)c1ccc(-c2c(-c3ccc4c(c3)OCO4)noc2-c2ccsc2)cn1	·	·	-8	102	4	-1	·
CCCCCC(=O)OCCc1c(C)nc2nc[nH]n2c1=O	-2	-5	6	100	1	-1	·
O=C(NCCN1CCOCC1)NC1(C(F)(F)F)Oc2ccccc2O1	-5	55*	-1	106	-3	-13	2%
COc1ccc(S(=O)(=O)Nc2ccc3c(c2)CC(=O)N([C@H](C)CO)C[C@H](C)[C@H](CN(C)C(=O)Nc2ccc4c(c2)OCO4)O3)cc1	-11	·	-3	100	0	-10	·
CCc1nc(SCc2ccc(OC)c(Br)c2)n[nH]1	-15	1	-10	99	1	5	·
O=C(NCc1ccncc1)C1CCCN1S(=O)(=O)c1ccc(Cl)cc1 (stereo not drawn)	-6	9	0	110	-3	-3	·
CC1(C(=O)NCc2cccc3ccccc23)CCN1C(=O)C1(c2ccccc2)CCCC1 (stereo not drawn)	-5	-1	-10	·	-8	·	·
O=C1C=C(O)c2[nH]c(=O)ccc2C1=O	-6	94*	0	101	3	8	1%
CCN(CC)CCOC(=O)c1ccc(N/C=C(/C#N)c2nc(-c3ccc(OC)cc3)cs2)cc1	-19	0	5	·	-7	-21	·
CSc1ncccc1C(=O)Nc1nc2c(C)cccc2s1	-7	104*	·	102	0	-1	-1%
O=C(Nc1ccccc1)Nc1nc(-c2ccc(F)cc2)cs1	-6	0	-9	75	2	0	·
COc1ccc(C(=O)Oc2ccc(/C=N/Nc3ccc(Cl)c(C(=O)O)c3)cc2OC)cc1	-3	85*	-3	57	2	7	-6%
O=C1/C(=C/c2ccccc2)CN(C(=O)CCN2CCOCC2)C/C1=C\c1ccccc1	-7	68*	-13	90	-12	5	0%
SMILES	CaV13 ICDI inh	NSD2 inh	Vif imaging	Pemphigus Ab inh	Glyco luc inh	ATG4B inhibitor	AlphaScreen art
CC(=O)Nc1cccc(C(=O)OCc2ccccc2)c1	-5	57*	1	·	-2	0	-4%
O=C(Nc1ccccc1C(=O)O)c1cncc(Br)c1	-5	68*	-12	99	0	-5	-10%
O=C(O)CCCN1C(=O)/C(=C/C=C/c2ccco2)SC1=S	-7	110*	-13	92	2	52*	-13%
COCCN(C(=O)c1csnn1)C(C(=O)NC1CCCCC1)c1ccccc1F (stereo not drawn)	-5	2	-6	117	1	-17	·
O=C1ON=C(c2ccccc2)/C1=C/c1ccc(O)cc1	-4	63*	-5	97	8	0	-3%
Cc1ccc(/C=C/C(O)=C2/C(=O)N(C)C3(C)CC2c2ccccc2O3)cc1 (stereo not drawn)	·	-11	-1	100	9	26	·
O=C(CSc1nc2nn(-c3ccccc3)c(=O)c-2c2n1CCCCC2)c1ccc(O)c(O)c1	·	94*	0	112	1	-16	7.9µM*
CN(c1ccc(OCC(=O)OCC(=O)Nc2ccccc2F)cc1)S(=O)(=O)c1cccs1	-6	-2	6	121	0	-5	·
c1ccc(-c2cc(-c3ccccc3)n3ncnc3n2)cc1	-3	50*	-2	101	1	7	-1%
O=C(CC(c1ccccc1)c1ccccc1)Nc1ccc(C(=O)O)cc1	-3	7	5	94	3	-10	·
CCC1(c2ccc(F)cc2)NC(=O)N(CC(=O)N(CCC#N)c2ccccc2)C1=O (stereo not drawn)	-4	60*	3	·	1	2	-4%
CC(=O)c1ccc(NC(=O)CSc2nnc(-c3ccco3)c(-c3ccco3)n2)cc1	-5	29	20	98	1	-1	·
COc1ccc(-c2c(NC(C)=O)n(C)c3ccccc3c2=O)cc1	-6	5	10	98	4	3	·
CCOC(=O)N1CCN(C2=Nc3cccc4cccc2c34)CC1	·	71*	-3	99	4	-5	-4%
COc1cc(C)c(S(=O)(=O)N2CCOCC2)cc1C(C)C	·	-1	·	103	4	-8	·
O=c1c(O)cccc2cc(O)c(O)c(O)c12	-2	128*	-3	33*	3	6	1.6µM*
O=C(CC1C(=O)N(c2ccccc2)C(=S)N1c1ccccc1)c1ccccc1 (stereo not drawn)	-1	1	-1	112	-4	-4	·
O=C(CSc1nccn1-c1ccc(F)cc1)NCc1ccc(F)cc1	-10	50*	-2	101	0	-10	-12%
